Test results: the supplement of paper PMC6555819

Test system: RXRa homodimer (NR concentration 180 nM)
Assay: PBM binding z-score (relative to random genomic background probes); higher = stronger binding; sequences stand for … in GC…GCGATTGACAGCGTAGAATGAAGG
In short: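 Ligand-free nuclear receptor dimers were bound for 1 h to custom Agilent 4×180K protein-binding microarrays. Detection used antibodies against each partner (one per run). Binding z-scores rest on regression-normalized fluorescence, with random background probes as the reference.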

| Sequence | PBM binding z-score |
| --- | --- |
| TCTAGTTGGTAAAAGGTCACACACTCGAAATGCG | 6.64 |
| GATACAGGGTCAGCTAGAGGCCGGAGTATGGAAA | 4.04 |
| GGAACGAGGGCAAAGTTAATAGCATCTGTCGACG | 1.55 |
| CCTACTGGGCCATTCAGAGTTCATTGATCATATG | 1.28 |
| ACTACAGGGTCATCGTAGGCCAGAGTACGCACAG | 5.9 |
| CGAACTAGGTCAATGACAGGACAGTGAATAGTAA | 2.17 |
| ATATGTAGGTTACATCCGGGTCATTCAAGCTATG | 3.24 |
| CAAACTAGGTCACGGAGGTCAAAGTCCGTGCGTA | 7.23 |
| GGAACCAGGGCATTCGAGTTGATAGCATGGCGAT | 0.534 |
| TCTACTTGGTCAAAGGTCACACACTCGAAATGCG | 8.15 |
| AGAACGAGGGCACGCTGAGTTGATAGTAGAGTAG | 1.34 |
| CCTTACGGGTCACTGACAGGTTATATCATTTGGA | 5.22 |
| ATATCTAGGTAAAGATAGTTCAGTGAATGCAAAT | 0.518 |
| AGAACGAGGGCACGCCGAGTTGATAGCAGAGTAG | 1.47 |
| TCATATAGGTAAAAGGTGAAAGGCGGTGTGGTAA | 2.97 |
| AGTATGAGGTTATTAAGATCAGGGAATTGCGGTC | 1.53 |
| ATATGTATGTTACATCCGGGTCATTCAGGCTATG | 2.21 |
| CCTAGCAGGCAAATCTGGGTCACTCAAGGCTTGA | 0.625 |
| CCTACTGAGCCACGAAAGGTCATTGATTCAGTGA | 5.47 |
| CGTCCAAGGTCATAGGTCAGTGAAGAGATGACGG | 8.18 |

| Sequence | PBM binding z-score |
| --- | --- |
| GGAACGAGGGCATTCGAGTTGATAGCCTGGCGAT | 0.739 |
| CCTAGTTGGTCAGTAGGTCACACACCGGATATGA | 2.79 |
| TAGCCTCGGTCATGCGGGCCAGTATAGTGTCGGC | -0.228 |
| ATATGTAGGTTAGCTGGGGTTATTCAGACTAGGC | 2.43 |
| CATACAGGGTCAGCTATGCCAGAGTAGGGACGGC | 4.14 |
| TCATATAGGTAAATGCTAGGTGAAAATCCGATCT | 0.795 |
| ATCTCTGGGTAAAGATAGTTCAGTGAATGCAAAT | 0.123 |
| CGATCTAGGTCAGAACAGGACAGTGAAGGATGAT | 0.982 |
| AGAATAAGGTTACCAAAGATCAGGGAAACGCTTG | 2.36 |
| TGAATGAGGTTATAAGATCCGGGAACGTTGCAAA | 1.78 |
| ATCTCTAGGAAACCAAGTTCAGTGAATGCCGAAC | 0.323 |
| TCTTATAGATCAAGCAGGTTAAGAAAGCCTGAGT | 0.704 |
| TCTAGCAGGCCAGAGGGTCTCTCAAGAGGTACGG | -0.223 |
| GCTGCAAGGTCAGGTTGGTCAGCTAACGGGTACG | 3.72 |
| CAGCTTAGGTCAGGGCCAGTATAGGAGGAACGTT | 1.75 |
| GCATGTAGATCAAGGTTAAGAAAGACTAAGCTAA | 0.645 |
| ATCTCTAGGTAACCAAGTGCAGTGAATGCCGAAC | 0.0437 |
| CCTACTGGTCCAAAAAGGTCATTGATGCCGATAA | 4.74 |
| CCTATTAGTCGACCATAAGGGCAACCGAAGCTCG | 0.505 |
| CCGACTGGGGCATAAGGTTATCATAAGCCAGCCC | 1.14 |
